# Measured values: PubChem BioAssay (NCATS)
# Several values for one entry are separate records, joined by “and”; a condition that tells them apart may be missing. Identical values can stand only once. Records with an inconclusive call do not appear. A call without a number means that no potency is given here. The source holds several records for some structures; these can differ, active in one and inactive in another. Activity calls are given as the source filed them. Unless noted, the call rests on the fitted dose curve; in most records, active means well fitted curve in the direction sought with a large enough effect; inconclusive means small, poorly fitted or top-dose-only effect, or another doubt; inactive means no such curve, though single readings can be large; an effect the other way counts as inactive or inconclusive.
# Assays:
# [1] = target: Calcium and integrin-binding protein 1 (Homo sapiens) (UniProt Q99828); test: Primary qHTS for Identification of Calcium Integrin Binding Protein 1 (CIB1) Competitor (AID 1508620);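 further: GST tagged CIB1 binding a fluorescein labelled alphaIIb integrin peptide tracer; top concentration of the series differs between compounds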
# Summary of the method: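 Fluorescence polarization competition: CIB1-GST (1 uM final) preincubated with compound 15 min at room temperature, then FITC-labeled alphaIIb peptide (100 nM final) added for another 15 min. Polarization read at Ex 480/Em 540.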
# [2] = target: Cytochrome P450 2D6 (Homo sapiens) (UniProt P10635); test: Cytochrome P450 family 2 subfamily D member 6 (CYP2D6) small molecule antagonists: luciferase biochemical (cell-free) qHTS assay (AID 1645840; active means well fitted curve in the direction sought with a large enough effect in the repeat runs; an effect the other way counts as inactive or inconclusive; further: nearly all actives have a fitted effect of over 55% in size; further: potency means the concentration at half of the fitted maximal effect)
# Summary of the method: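 P450-Glo CYP2D6 system: proluciferin substrate converted by enzyme to luciferin, read by luminescence proportional to activity. Enzyme-substrate mix with compound 10 min at room temperature, then NADPH regeneration 1 h before detection reagent.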
# [3] = target: Cytochrome P450 2C9 (Homo sapiens) (UniProt P11712); test: Cytochrome P450 family 2 subfamily C member 9 (CYP2C9) small molecule antagonists: luciferase biochemical (cell-free) qHTS assay (AID 1645842; active means well fitted curve in the direction sought with a large enough effect in the repeat runs; an effect the other way counts as inactive or inconclusive; further: nearly all actives have a fitted effect of over 55% in size; further: potency means the concentration at half of the fitted maximal effect)
# Summary of the method: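 P450-Glo CYP2C9 system: proluciferin substrate with enzyme in mix containing 0.4% BSA, 10 min at room temperature, then NADPH regeneration solution added and incubated 1 h at 37C. Detection reagent stopped reaction; luminescence read after 20 min as RLU.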
# [4] = Primary qHTS for inhibitors of nuclear receptor binding SET domain protein 2 (NSD2) in an isogenic RCH-ACV NSD2 p.E1099K mutant (9B) (AID 1645876); further: nearly all actives have a fitted effect of over 70% in size; further: potency means the concentration at half of the fitted maximal effect
# [5] = Primary qHTS for inhibitors of nuclear receptor binding SET domain protein 2 (NSD2) in an RCH-ACV wild type WT cells (2C) (AID 1645877); further: nearly all actives have a fitted effect of over 70% in size; further: potency means the concentration at half of the fitted maximal effect
# Sequence of Cytochrome P450 2D6 (Homo sapiens) (P10635 whole entry, looked up): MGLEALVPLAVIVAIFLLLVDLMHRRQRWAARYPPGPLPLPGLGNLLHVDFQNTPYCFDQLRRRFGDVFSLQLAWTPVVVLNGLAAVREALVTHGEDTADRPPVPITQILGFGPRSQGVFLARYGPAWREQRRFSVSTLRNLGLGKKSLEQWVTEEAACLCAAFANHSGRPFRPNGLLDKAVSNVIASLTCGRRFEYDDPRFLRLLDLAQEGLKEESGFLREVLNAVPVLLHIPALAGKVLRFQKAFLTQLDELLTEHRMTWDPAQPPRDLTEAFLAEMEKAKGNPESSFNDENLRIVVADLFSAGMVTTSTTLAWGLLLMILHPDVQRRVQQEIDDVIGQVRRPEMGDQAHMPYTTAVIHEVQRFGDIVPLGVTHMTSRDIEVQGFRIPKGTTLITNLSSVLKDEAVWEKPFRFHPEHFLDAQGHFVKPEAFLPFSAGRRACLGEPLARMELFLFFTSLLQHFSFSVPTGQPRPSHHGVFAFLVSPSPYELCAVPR
# Sequence of Calcium and integrin-binding protein 1 (Homo sapiens) (Q99828 whole entry, looked up): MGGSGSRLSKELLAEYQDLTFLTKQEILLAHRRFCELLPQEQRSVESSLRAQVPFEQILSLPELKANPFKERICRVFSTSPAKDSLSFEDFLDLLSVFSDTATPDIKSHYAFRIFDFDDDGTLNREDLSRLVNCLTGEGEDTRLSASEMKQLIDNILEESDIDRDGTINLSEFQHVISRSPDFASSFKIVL
# Sequence of Cytochrome P450 2C9 (Homo sapiens) (P11712 whole entry, looked up): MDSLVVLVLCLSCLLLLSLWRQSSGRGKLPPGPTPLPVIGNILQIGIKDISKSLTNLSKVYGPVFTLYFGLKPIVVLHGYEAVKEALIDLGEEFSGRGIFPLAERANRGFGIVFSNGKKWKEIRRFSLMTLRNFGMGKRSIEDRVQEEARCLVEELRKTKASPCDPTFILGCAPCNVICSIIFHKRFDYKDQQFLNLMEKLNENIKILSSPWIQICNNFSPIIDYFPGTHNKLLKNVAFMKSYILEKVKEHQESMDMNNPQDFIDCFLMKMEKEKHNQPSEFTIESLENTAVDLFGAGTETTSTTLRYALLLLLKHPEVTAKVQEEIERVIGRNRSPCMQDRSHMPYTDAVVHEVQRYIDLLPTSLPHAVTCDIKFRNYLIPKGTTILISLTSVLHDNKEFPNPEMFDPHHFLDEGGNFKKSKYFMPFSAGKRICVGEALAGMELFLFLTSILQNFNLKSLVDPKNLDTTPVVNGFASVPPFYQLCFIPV
Compound,Potency [1],Potency [2],Potency [3],Potency [4],Potency [5]
O=C(CN1C(=O)C2(CCCC2)NCC1c1cc(F)cc(F)c1)Nc1ccc2c(c1)CC1(C2)C(=O)Nc2ncccc21 (stereo not given),inactive,inactive,3.01 µM (active),inactive,inactive
CCOC(=O)c1cc(C#N)c(N2CCC(C(=O)NS(=O)(=O)Cc3ccccc3)CC2)nc1C,inactive,inactive,2.68 µM (active),inactive,inactive
COc1cc(Nc2nc3c(s2)CCCC3c2ccc(F)cc2)ccc1-n1cnc(C)c1 (stereo not given),inactive,0.849 µM (active),1.34 µM (active),11.5 µM (active),10300 nM (active)
O=C(CC(c1ccccc1)c1ccccc1)N1CCN(C(c2ccccc2)c2ccccc2)CC1,inactive,inactive,4.77 µM (active),7.28 µM (active),8170 nM (active)
CS(=O)(=O)N(CC(=O)NCC1CC1)c1cc(C(F)(F)F)ccc1Cl,inactive,inactive,3.38 µM (active),inactive,inactive
Cn1c(=O)n(-c2ccc(C(C)(C)C#N)cc2)c2c3cc(C#Cc4cccnc4)ccc3ncc21,inactive,inactive,0.522 µM (active),0.0178 µM (active),14.2 nM (active)
NC(=O)Nc1cc(-c2cccc(F)c2)sc1C(=O)NC1CCCNC1 (stereo not given),inactive,inactive,inactive,0.0728 µM (active),81.7 nM (active)
CCCn1c(=O)c2[nH]c(-c3ccc(OCC(=O)O)cc3)nc2n(CCC)c1=O,inactive,inactive,inactive,inactive,inactive
CC1(C)CC(NC(=O)C(=O)Nc2ccc(Br)cc2)CC(C)(C)N1,inactive,inactive,inactive,8.17 µM (active),5780 nM (active)
COc1ccc(C(=O)Nc2ncc(-c3ccc(C(=O)O)cc3)s2)cc1,inactive,inactive,10.7 µM (active),1.63 µM (active),1840 nM (active)
COc1ccc(-c2ccc3c(N4CCOCC4)nc(N4CC(C)OC(C)C4)nc3n2)cc1CO (stereo not given),inactive,inactive,6.74 µM (active),0.205 µM (active),291 nM (active)
O=C(CCc1nnc2n(Cc3ccc(Cl)cc3)c(=O)c3ccccc3n12)NCCC1=CCCCC1,inactive,7.56 µM (active),4.77 µM (active),inactive,inactive
CCCCCCOc1cc2c(cc1N(C)c1ncc(C(=O)O)cn1)C(C)(C)CCC2(C)C,inactive,10.7 µM (active),inactive,inactive,inactive
COc1cc(N2CCOCC2)ccc1Nc1ncc(Cl)c(Nc2ccccc2NS(C)(=O)=O)n1,inactive,15.1 µM (active),inactive,1.15 µM (active),1830 nM (active)
C#CCN(Cc1cc2c(=O)[nH]c(C)nc2cc1Br)c1ccc(C(=O)NCc2cccnc2)cc1,inactive,inactive,3.01 µM (active),inactive,2.3 nM (active)
Cc1cccc(/C=N/Nc2cc(N3CCOCC3)n3nc(-c4ccncc4)cc3n2)c1,inactive,3.79 µM (active),1.34 µM (active),0.578 µM (active),515 nM (active)
COc1ccc2[nH]c3c(-c4cccc5ccccc45)nccc3c2c1,inactive,0.0151 µM (active),1.51 µM (active),0.916 µM (active),578 nM (active)
COc1cc(Br)c(S(=O)(=O)Nc2ccc(C(F)(F)F)c(O[C@@H]3CCN(C)C3)c2)cc1OC,inactive,23.9 µM (active),23.9 µM (active),inactive,inactive
CNC(=O)c1cccc(-c2ccc3c(N4CCOC[C@@H]4C)nc(N4CCOC[C@@H]4C)nc3n2)c1,inactive,inactive and 15.1 µM (active),12 µM (active) and 10.7 µM (active),129 nM (active) and 326 nM (active) and 148 nM (active),230 nM (active) and 326 nM (active) and 296 nM (active)
Cn1cc(S(=O)(=O)c2ccc(Cl)cc2)c2cccc(N3CCNCC3)c21,inactive,13.5 µM (active),8.49 µM (active),18.3 µM (active),11500 nM (active)
COc1ccc(CCO[C@@H]2CCCC[C@H]2N2CC[C@@H](O)C2)cc1OC,inactive,10.7 µM (active),inactive,inactive,inactive
NC1CCC(Nc2cc(-c3cccc(NCc4cccc(F)c4)n3)c(Cl)cn2)CC1 (stereo not given),inactive,15.1 µM (active),2.13 µM (active),0.0817 µM (active),72.8 nM (active)
